Measured values from PubChem BioAssay.
Values without a mark were called inactive. How the calls were made is not given here.

Target: Pantothenate synthetase (Mycobacterium tuberculosis (strain ATCC 25618 / H37Rv)) (UniProt P9WIL5)
Assay: Coupled enzyme confirmation of inhibitors against recombinant Mtb PanC (AID 375);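 further: 0% = full reaction with vehicle and 100% = no enzyme background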
Conditions: coupled enzyme assay; at 10 µM, active compounds read high

Sequence of Pantothenate synthetase (Mycobacterium tuberculosis (strain ATCC 25618 / H37Rv)) (P9WIL5 whole entry, looked up): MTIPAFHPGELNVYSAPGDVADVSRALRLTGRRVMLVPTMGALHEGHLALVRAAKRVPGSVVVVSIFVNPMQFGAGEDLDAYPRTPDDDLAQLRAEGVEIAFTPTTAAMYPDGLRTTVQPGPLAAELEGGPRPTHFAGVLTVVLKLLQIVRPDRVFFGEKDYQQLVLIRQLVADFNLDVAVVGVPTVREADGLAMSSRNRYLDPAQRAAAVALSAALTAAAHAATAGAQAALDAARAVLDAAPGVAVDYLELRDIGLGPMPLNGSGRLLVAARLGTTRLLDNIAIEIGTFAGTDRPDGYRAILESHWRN

Compound | inhibition [%]
COc1ccc(OC)c(Nc2ncnc3c2cnn3-c2ccccc2)c1 | 0
COc1ccccc1OCCCCNCCO | 0
CC1=C(C(=O)NC2CCCC(C)C2C)C2(CCCCC2)OC1=O (stereo unspecified) | 0
Cc1cccc(-c2noc(CCC(=O)Nc3ccccc3)n2)c1 | 5
O=C(NC1CCCCC1)C(c1ccccc1)N(Cc1ccco1)C(=O)Cn1cnc2ccccc21 (stereo unspecified) | 0
COc1ccc(Br)cc1CNC(=O)CCc1nc(-c2ccc(C)cc2)no1 | 4
O=C(C1CCCO1)N1CCN(Cc2nc3ccccc3c(=O)[nH]2)CC1 (stereo unspecified) | 0
CCCCC[C@H](O)/C=C/[C@@H]1[C@@H](CCCCCCC(=O)O)[C@@H](O)C[C@H]1O | 0
Nn1c(SCC(=O)Nc2ccc3c(c2)OCCO3)nnc1C(F)(F)F | 4
CC(C)Cn1c(CN(Cc2ccccc2)Cc2ccccc2)nc2c1c(=O)n(C)c(=O)n2C | 5
COC(=O)CCCCC(=O)C1C(=O)CC(C)(C)C(C(=O)OC)C1=O (stereo unspecified) | 0
COc1ccc(-c2cc3n(n2)CCc2nc4ccccc4n2-3)cc1 | 0
O=C(CSc1ccc2nnc(-c3ccccc3)n2n1)N1CCN(c2ccccc2)CC1 | 1
CC1(C)Cc2c(c(-c3ccccc3)nc(N3CCCC3)c2C(N)=O)CO1 | 4
CCCC(=O)Nc1ccc(OCC(O)CNC(C)C)c(C(C)=O)c1 (stereo unspecified) | 0
N#C/C(=C(/O)COC(=O)CCC1CCCCC1)c1nc2ccccc2[nH]1 | 6
